Screening data as filed in PubChem.
BL2 CD40 inh – CD40 pathway inhibition in BL2 cells | BL2 NF-kB luciferase reporter, CD40L-induced, 4 h | inhibition, % at 10 µM | 83,000 tested, 0.94% active;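 active = mean inhibition of at least 50% with a set share of replicates also reaching that level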
Large screens that a line does not name were inactive; [ ] = another dose, or the depositor's remark. Shown is part of a subset that was picked to be rich in hits.

COc1ccc(S(=O)(=O)Nc2ccc3c(c2)OC[C@@H](C)NC[C@H](C)[C@H](OC)CN(C)C3=O)cc1	none
COc1ccccc1N1CCN(c2ccc(-c3ccccc3)nn2)CC1	BL2 CD40 inh 53.1
O=C1CSC(c2ccc([N+](=O)[O-])cc2)N1CCN1CCCCC1 (stereo not drawn)	none
CC(NC(=O)C(c1ccccc1)c1ccccc1)C(=O)N1CCCCC1 (stereo not drawn)	none
C[C@@H]1CN([C@H](C)CO)C(=O)c2c(c3ccccc3n2C)-c2ccccc2CO[C@H]1CN(C)S(=O)(=O)c1ccccc1	none
COc1ccc(S(=O)(=O)N(C)C[C@@H]2OCc3ccccc3-c3ccccc3C(=O)N([C@H](C)CO)C[C@@H]2C)cc1	none
COc1cc(NC(=O)c2ccc(-c3c(C)noc3C)c3ccoc23)cc(OC)c1OC	none
O=C(CC1C(=O)NCCN1Cc1c(F)cccc1Cl)NC1CCCC1 (stereo not drawn)	none
O=C(O)C[C@H]1C[C@@H]2c3cc(NS(=O)(=O)c4ccc(F)cc4)ccc3O[C@@H]2[C@H](CO)O1	none
Cc1cc(Br)c(OCc2ccc(C(=O)N/N=C/c3ccc[nH]3)cc2)c(Br)c1	BL2 CD40 inh 75
CC(=NNC(=S)N1CC2CCC(CC2)C1)c1ccccn1	none
C[C@H](CO)N1C[C@H](C)[C@@H](CN(C)Cc2ccccc2C(=O)O)Oc2cc(-c3ccc(F)cc3)ccc2S1(=O)=O	none
CC(=O)N(C)C[C@@H]1Oc2ccc(NC(=O)NC(C)C)cc2C(=O)N(C)C[C@@H]1C	none
Cc1ccc2nc(-c3cc(-c4ccccc4)no3)cn2c1	BL2 CD40 inh 63
Cc1ccccc1S(=O)(=O)N1[C@@H](C#N)[C@H](c2ccc(C#CC3CCCC3)cc2)[C@@H]1CO	none
CC12C(=O)OC(=O)C1(C)C1CCC2O1 (stereo not drawn)	BL2 CD40 inh 74[25 µM]
COc1ccc(-c2ccc(C(=O)C3CC3)cc2)cc1	none
COc1ccc2c3c(n(C)c2c1)[C@@H](CO)N(C(=O)C1CC1)CC31CN(Cc2ccccc2OC)C1	none
c1cnc2c(c1)ccc1cccnc12	none
CNC[C@@H]1Oc2ccc(NS(C)(=O)=O)cc2CC(=O)N(C)C[C@H]1C	none
O=C(Nc1nc2ccc(F)cc2s1)C1CC(=O)N(c2ccc3c(c2)OCCO3)C1 (stereo not drawn)	none
O=C(COc1ccc2c(c1)CCC2)Nc1ccccn1	BL2 CD40 inh 90
COc1ccccc1CNC(=O)C[C@@H]1C[C@H]2c3cc(NC(=O)C4CCC4)ccc3O[C@H]2[C@H](CO)O1	none
COc1ccc(C#Cc2ccc([C@H]3[C@H]4CN(C(=O)c5ccncc5)CCCCN4[C@H]3CO)cc2)cc1	BL2 CD40 inh 53[25 µM]
CC(C)CC(=O)Nc1ncc([N+](=O)[O-])s1	none
S=C(CSc1ccccc1)Nc1cccc2ccccc12	none
Cc1nn2c(-c3cccnc3)ccnc2c1-c1ccccc1	none
c1ccc(-c2noc(-c3ccncc3)n2)nc1	none
CCOc1ccc(NS(=O)(=O)c2cccc(C(=O)NCC3(N(C)C)CCCCC3)c2)cc1	none
CCC(=O)N(C)C[C@@H]1[C@@H](c2ccccc2)[C@H](CO)N1Cc1cccnc1	none
OCCN(Cc1ccccn1)Cc1ccccn1	none
COc1ccc(S(=O)(=O)N(C)C[C@H]2Oc3ccc(NS(=O)(=O)c4c(C)noc4C)cc3C(=O)N([C@@H](C)CO)C[C@@H]2C)cc1	none
CCOC(=O)c1cc2c(=Cc3ccc(N(C)C)cc3)c3ccccc3n2[n+]1C	none
Cc1ccccc1-c1ccc([C@@H]2[C@@H](CO)N3CCCCN(S(=O)(=O)c4ccc(F)cc4)C[C@@H]23)cc1	none
COC(=O)c1ccc(CSc2nnnn2C)o1	none
CCc1nc(SCc2ccc(C(=O)OC)o2)n[nH]1	none
C[C@H]1CN([C@@H](C)CO)C(=O)c2c(c3ccccc3n2C)-c2ccccc2CO[C@@H]1CN(C)C(=O)c1cc(Cl)cc(Cl)c1	none
Cc1cc(C)nc(NC(N)=NCCc2c[nH]c3ccccc23)n1	BL2 CD40 inh 66
O=C(c1ccc2c(c1)OCO2)N1C[C@H]2[C@@H](c3ccccc31)[C@H](CO)N2C(=O)CC1CC1	none
Cc1ccc(S(=O)(=O)N2CCCC2CNC(=O)c2ccccc2)cc1 (stereo not drawn)	none
CCC(C)NC(=O)CC(NS(=O)(=O)c1ccc(NC(C)=O)cc1)C(C)C (stereo not drawn)	none
CCCN(CC(=O)Nc1ccccc1OC)C(=O)c1ccccn1	none
C[C@@H]1CCCCO[C@@H](CN(C)Cc2ccc(Cl)c(Cl)c2)[C@H](C)CN([C@H](C)CO)C(=O)c2cc(NS(=O)(=O)c3cccs3)ccc2O1	BL2 CD40 inh 58.2[25 µM]
CC1(C)CC[C@]2(C(=O)n3ccnc3)CC[C@]3(C)[C@H](C(=O)C=C4[C@@]5(C)C=C(C#N)C(=O)C(C)(C)[C@@H]5CC[C@]43C)[C@@H]2C1	BL2 CD40 inh 92
C=C(CN(C)C)C(=O)c1cc(C)ccc1C	BL2 CD40 inh 91
C[C@H]1CN([C@@H](C)CO)C(=O)c2c(c3ccccc3n2C)-c2ccccc2CO[C@H]1CN(C)C(=O)CCC(F)(F)F	none
CN1c2ccc(-c3cccc(F)c3)cc2[C@H]2[C@H](CCN2C(=O)C2CCC2)[C@H]1CO	none
CC1(C(=O)Nc2ccc3nc[nH]c3c2)CCN1C(=O)c1ccccc1CCc1ccccc1 (stereo not drawn)	none
O=C(c1c(Cl)nc2sccn12)N1CCN(c2cccc(Cl)c2)CC1	none
